An excerpt weighted towards active compounds, which were near 1.3% of everything screened.
SARS 3CLpro inh: SARS-CoV 3CLpro protease inhibition; inhibition, % at 6 µM; recombinant SARS-CoV 3CLpro, quenched FRET peptide cleavage; AID 1706; P0C6X7; hit rate 0.14% among 290,000; in the data active = inhibition above about 12%
Vc quorum ag: inducers of Vibrio cholerae quorum light production without autoinducers | AID 588436 | activation, % at 18.7 µM | V. cholerae BH1578 lux reporter, luminescence, 6 h | hit rate 0.16% among 350,000; in the data active = activation mostly above about 9.7%, no sharp cut-off
TcdB GH inh: blocks C. difficile toxin B glycohydrolase activity | P18177 | inhibition, % at 9.99 µM | TcdB glycohydrolase enzymatic assay, plate reader | hit rate 0.24% among 350,000; in the data active = inhibition above about 10%
VHR inh abs: inhibitors of human VHR1 phosphatase (DUSP3) | P51452 | recombinant VHR phosphatase, pNPP absorbance | inhibition, % at 13.3 µM | hit rate 0.52% among 290,000 | AID 1654; in the data active = inhibition above about 50%
Target sequence (P51452 whole entry, looked up): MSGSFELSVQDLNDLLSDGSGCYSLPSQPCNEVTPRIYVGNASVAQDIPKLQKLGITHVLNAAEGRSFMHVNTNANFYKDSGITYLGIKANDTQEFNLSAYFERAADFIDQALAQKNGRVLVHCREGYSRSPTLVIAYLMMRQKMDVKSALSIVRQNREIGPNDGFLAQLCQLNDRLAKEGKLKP
SSB-PriA inh: K. pneumoniae PriA-SSBct interaction inhibition | AlphaScreen SSBct-PriA binding, biotinylated peptide | AID 1272365 | hit rate 0.6% among 430,000 | inhibition, % at 33 µM; in the data active = inhibition mostly above about 37%, no sharp cut-off; inactive = mostly below about 20%;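 note: plate controls were negative control peptide for no effect and reference peptide for full effect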
CCHFV vOTU inh: blocks the CCHF virus ovarian tumor domain protease; hit rate 0.55% among 370,000; inhibition, % at 11.5 µM; CCHFV vOTU protease, Pep-AMC fluorescence; in the data active = inhibition above about 30%; note: 0% = vehicle wells with enzyme and 100% = no enzyme wells
* = called active by the depositor; i = inactive; . = no result given; ! = a repeat was not active.

SMILES | SARS 3CLpro inh | Vc quorum ag | TcdB GH inh | VHR inh abs | SSB-PriA inh | CCHFV vOTU inh
Nc1[nH]n(-c2ccccc2)c(=O)c1N=Nc1ccccc1 | -2 | i | 1 | 31 | 75* | -3
COc1cc(C)ccc1OCc1cc(C(=O)N(Cc2nccn2C)C(C)C)no1 | -3 | 0 | 1 | 52* | 1 | 6
Cc1cc(=O)[nH]c(-n2nc(C)cc2NC(=O)c2cc(=O)c3ccccc3o2)n1 | . | . | . | . | -5 | .
Cc1cn2nnc(C(=O)Nc3ccc(S(N)(=O)=O)cc3)c2c(=O)[nH]1 | . | . | . | . | -18 | .
CN=c1scc(C)n1/N=C/c1ccc(O)cc1 | 8 | -1 | . | 18 | . | 14
CCCCN=C[C@]12CCC(O)CC1(O)CCC1[C@@H]2CC[C@]2(C)[C@H](C3C=CC(=O)O3)CCC12O (stereo partly drawn) | -3 | i | 1 | -6 | 66* | 3
O=C(c1ccco1)N1CCN(C(=O)C2CCCN(S(=O)(=O)Cc3ccccc3)C2)CC1 (stereo not drawn) | 2 | i | . | 16 | 1 | 6
COCC(=O)N1CCS[C@H](c2ccco2)CC1 | . | . | . | . | -2 | .
O=C(NCCn1nc(-c2ccncc2)cc1C1CC1)NCc1cccs1 | . | . | . | . | 6 | .
O=C(CSc1nnc(-c2ccccn2)n1Cc1ccco1)c1ccc(-c2ccccc2)cc1 | 3 | 0 | . | 32 | 49* | 12
COc1cnc(-c2ccccn2)nc1Oc1ccc(Cl)c2ccccc12 | 2 | 3 | . | 2 | 0 | 0
CS(=O)(=O)N1C2CCC1CC(NC(=O)c1cccc(C#N)c1)C2 (stereo not drawn) | . | . | . | . | -13 | .
COc1ccc(Cl)cc1NC(=O)CSc1nccnc1N1CCSCC1 | . | . | . | . | -43 | .
NS(=O)(=O)c1ccc(CCNc2cnc3cc(S(=O)(=O)N4CCCCC4)ccc3n2)cc1 | . | . | . | . | 102* | .
CN(C)C(CNC(=O)Nc1cccs1)c1ccsc1 (stereo not drawn) | . | . | . | . | -11 | .
Cc1cc(C)cc(-n2ccnc2SCC(=O)Nc2ccc3c(c2)OCCO3)c1 | 1 | -1 | . | -5 | 45*! | 13
CCCN1CCCc2cc(CCNS(=O)(=O)c3ccc(F)c(C)c3)ccc21 | . | . | . | . | 59* | .
O=C(CCOc1ccccc1)OC1CN(c2nc3ccccc3s2)C1 | . | . | . | . | 1 | .
CC(NC(=O)CN1CCc2ccccc21)c1ccccc1 (stereo not drawn) | 2 | i | . | 54* | 0 | 4
CCCCNS(=O)(=O)c1ccc2nc(SCC(=O)c3ccc(C#N)cc3)[nH]c2c1 | 2 | i | . | 57* | -32 | 15
Cc1cc(C)cc(-n2ccnc2SCC(=O)Nc2cccc(Cl)c2)c1 | . | . | . | . | 47* | .
CC(C)(C)C(=O)c1sc(Nc2ccccc2)nc1N | 5 | i | 3 | -1 | 40* | 2
N#Cc1nc(COc2ccc(Br)cc2)oc1N1CCCC1 | 1 | i | . | -22 | 51* | 16
CC(=O)NC(c1ccccc1)c1cc([N+](=O)[O-])c2cccnc2c1O (stereo not drawn) | -2 | 1 | 6 | -9 | 44* | 25
Cn1c(Cc2cccs2)nnc1SCc1nc2ccccc2[nH]1 | -2 | 0 | . | 53* | -5 | -5
SMILES | SARS 3CLpro inh | Vc quorum ag | TcdB GH inh | VHR inh abs | SSB-PriA inh | CCHFV vOTU inh
Cn1c(=O)oc2cc(S(=O)(=O)N3CCCC(C(=O)NCC4COc5ccccc5O4)C3)ccc21 (stereo not drawn) | 1 | 0 | 1 | 32 | 104* | 0
COC(=O)c1ccc(C(=O)Nc2ccc(N)cc2N)cc1 | -2 | i | . | 10 | 40* | 3
C/C(=N\NS(=O)(=O)c1ccc(C)cc1)c1cccs1 | 1 | . | . | 30 | . | 1
Cc1ccccc1-n1c(CC2CCN(C(=O)CN3CCOC3=O)CC2)n[nH]c1=O | . | . | . | . | 1 | .
CCN(CCNC(=O)C1CCN(S(=O)(=O)CC)CC1)c1ccccc1 | 0 | -2 | 1 | 6 | 1 | 9
N#Cc1nc(COc2ccc(Br)cc2)oc1N1CCCCCC1 | -8 | 0 | 0 | 17 | 24 | 3
O=C(CC(c1ccccc1)c1ccccc1)NCCCn1ccc2cccnc21 | . | . | . | . | -2 | .
Clc1ccc(CN2CCCCCC2)cc1 | 0 | 0 | 0 | 2 | -20 | -7
O=C(O)C1CC2CN(C(=O)c3ccccc3)CC(C1)C2=O (stereo not drawn) | . | . | . | . | -9 | .
O=C(CSc1nc2ccccc2o1)N1CCN(c2nc(-c3ccsc3)cs2)CC1 | . | . | . | . | -1 | .
O=C(Cc1csc(SCC(=O)c2ccc3c(c2)OCO3)n1)NCc1cccs1 | . | . | . | . | -13 | .
Cc1cc(NC(=O)CSc2ccccn2)cc(NC(=O)CSc2ccccn2)c1 | -1 | 0 | -8 | 54* | 1 | 0
CN1C(=O)/C(=C\c2ccc(N(C)C)cc2)OC1=S | -5 | 1 | -1 | 1 | -15 | -6
O=C(Nc1ccc2c(c1)OCO2)N1CCn2cccc2[C@H]1c1ccc(F)c(F)c1 | . | . | . | . | 33* | .
CN1c2ccc(-c3ccccc3)cc2[C@H]2[C@H](CCN2C(=O)NC2CCCCC2)[C@@H]1CO | . | . | 1 | . | . | .
Cc1ccc(C)c(Nc2c([N+](=O)[O-])cc(C(=O)N3CC(=O)Nc4ccccc43)cc2[N+](=O)[O-])c1 | 4 | i | . | -11 | 53* | 7
CC(=O)c1cc(CN2CCC(n3nccc3NC(=O)c3ccccc3C)CC2)cs1 | 1 | i | 1 | 59* | -8 | -9
CCCCCCc1cc(-c2nc(N)nc(C)c2-c2ccc(Br)cc2)c(O)cc1OC | . | . | . | . | -11 | .
NNc1ncnc2c1cnn2-c1ccccc1 | -4 | i | . | 15 | 64* | 1
CS(=O)(=O)c1ccc(CC(=O)Nc2nnc(C3CCCO3)o2)cc1 (stereo not drawn) | . | . | . | . | 61* | .
CCOC(=O)c1sc(NC(=O)c2sccc2C)cc1C | 5 | 0 | . | 27 | -21 | 29
COc1ccc(NN=C(C(N)=O)C2=NC(C)(C)Cc3ccccc32)cc1 | . | . | . | . | 78* | .
CCC(Sc1ccc2nnc(-c3ccccn3)n2n1)C(=O)O (stereo not drawn) | . | . | . | . | 103* | .
COc1cc(CN2CCCC(C(=O)Nc3ccccc3Oc3cccnc3)C2)ccc1F (stereo not drawn) | -9 | -7 | 2 | 13 | -5 | 11
Cc1ccc2c(c1)-c1ncc(C(=O)c3cc(Br)ccc3O)cc1CO2 | 2 | . | 0 | 56* | . | 1
SMILES | SARS 3CLpro inh | Vc quorum ag | TcdB GH inh | VHR inh abs | SSB-PriA inh | CCHFV vOTU inh
OC(COc1ccc(C23CC4CC(CC(C4)C2)C3)cc1)C[N+]1(Cc2ccccc2)CCOCC1 (stereo not drawn) | . | . | . | . | 45* | .
CN1C(=O)Cc2cc(NC(=O)c3ccc(-c4ccsc4)cc3)ccc21 | . | . | . | . | 58* | .
Cc1ccc(NC(=O)c2cccc3ccccc23)cc1 | 0 | i | 1 | 35 | -5 | -5
CCN(Cc1ccccc1)S(=O)(=O)c1ccc(C(=O)N(CCCN(C)C)c2nc3cc(OC)ccc3s2)cc1 | . | -1 | 0 | . | 51*! | 11
CCn1c(O)c(C=C2C=NN=C2c2ccccc2)sc1=S | . | . | . | . | 3 | .
O=C(O)c1ccc(-c2nnc(-c3ccc([N+](=O)[O-])cc3)o2)cc1 | 2 | i | 0 | -18 | -6 | -4
CCc1ccc2nc(N3CCN(C(=O)C4CCCCC4)CC3)sc2c1 | . | . | . | . | -13 | .
O=C(CCc1ccccc1)Nc1cc(-n2cncn2)ncn1 | . | . | . | . | -6 | .
COc1cc(NC(=O)CSc2nc3[nH]ncc3c(=O)n2-c2ccccc2C)cc(OC)c1OC | 2 | i | 18* | -8 | 6 | 12
